# Assay results taken from PubChem BioAssay.
# Test: basal RPMI8226 mitochondrial membrane potential changes, profiling panel, cell-based, JC-1 fluorescence, 24 h, 100 nL compound (AID 1169); note: test concentration not given here
# Details: RPMI8226 myeloma, JC-1 mitochondrial potential fluorescence, higher = more signal
row,SMILES,z-score
1,NC(=O)NCC#Cc1ccc2c(c1)[C@]1(C(=O)N2)[C@H](C(=O)N2CCN(c3ncccn3)CC2)[C@H]2C(=O)O[C@H](c3ccccc3)[C@H](c3ccccc3)N2[C@@H]1c1ccc(O)cc1,-0.315
2,COc1ccc(C#Cc2ccc3c(c2)[C@]2(C(=O)N3)[C@H](c3ccc(O)cc3)N3[C@H](c4ccccc4)[C@H](c4ccccc4)OC(=O)[C@H]3[C@@H]2C(=O)Nc2nc3ccccc3s2)cc1,-0.429
3,COCCCNC(=O)[C@@]1(Sc2ccc(C)cc2)CC(=O)N(C2Cc3ccccc3C2)[C@@H]1c1ccc(CO)cc1,0.445
4,CCC1=C2CN(Cc3ccccc3)[C@@H](C(=O)Cc3ccccc3)C2C=CCC1 (stereo partly specified),0.424
5,CCOC(=O)C1=C[C@@H](C(C)(C)C)N(S(=O)(=O)c2ccc(C)cc2)[C@H]1c1cccc2ccccc12,-0.919
6,C=CCC(OC(C)=O)[C@@H]1[C@@H](N(Cc2cc3ccccc3o2)C(=O)Cc2ccc(F)cc2)c2cc(OCCCO)ccc2N1C(=O)Cc1ccc2ccccc2c1 (stereo partly specified),-0.311
7,COC(=O)[C@@]1(Cc2ccc(OC)cc2)[C@H]2c3cc(C(=O)N4CCCC4)n(CCc4c[nH]c5ccc(OC)cc45)c3C[C@H]2CN1C(=O)c1ccccc1,-0.819
8,COC(=O)[C@@]1(Cc2ccc(OC)cc2)[C@H]2c3cc(C(=O)N(C)C)n(Cc4ccc(C)o4)c3C[C@H]2CN1C(=O)c1ccccc1,-0.939
9,CC(C)c1ccc(NN2C(C(O)c3ccc(F)cc3)C=CC3C(=O)N(c4ccccc4)C(=O)C32)cc1 (stereo unspecified),0.282
10,COc1cc2c(cc1O)C(C1CC1)N(C)CC2 (stereo unspecified),0.0965
11,CCCCN1CC=CC23O[C@@H]4/C=C\CCCOC(=O)C4[C@H]2C(=O)N(CCO)[C@@H]3C1=O (stereo partly specified),0.378
12,COCCCNC(=O)[C@@]1(CCC(=O)OC(C)(C)C)N=C(c2ccc(OCCCO)cc2)O[C@H]1c1ccccc1N=[N+]=[N-],-1.15
13,CS(=O)(=O)CCOC(=O)C1=CC(c2ccc(CO)cc2)=CC(C2CC2)N(Cc2sc3ccccc3c2Cl)C=C1C(=O)OCCS(C)(=O)=O (stereo unspecified),-0.943
14,COCCOC(=O)N1C(=O)[C@@]2(c3ccccc31)[C@H](C(=O)NC[C@H](O)c1ccccc1)[C@H]1C(=O)O[C@H](c3ccccc3)[C@H](c3ccccc3)N1[C@@H]2c1ccc(O)cc1,-1.32
15,CN(C)C(=O)[C@]1(Cc2ccccc2CN=[N+]=[N-])N=C(c2ccc(OCCCO)cc2)O[C@@H]1c1ccccc1,-1.33
16,COc1cc(OC)c(C(O)C2C=CC3C(=O)N(Cc4ccccc4)C(=O)C3N2n2cnnc2)cc1Br (stereo unspecified),-0.345
17,C=C[C@H](C)[C@H](OC(=O)Nc1ccc(SC)cc1)c1ccc(OCCO)cc1,-0.781
18,CCOC(=O)C1=C[C@@H](C(C)C)N(S(=O)(=O)c2ccc(C)cc2)[C@H]1c1ccc(C(F)(F)F)cc1,-0.208

row,SMILES,z-score
1,CCOC(=O)C[C@H]1[C@H](OC(=O)c2ccc(-c3ccccc3)cc2)[C@@H](NC(=O)CC(C)C)c2cc(OCCCO)ccc2N1C(=O)c1ccc2ccccc2n1,-0.233
2,COc1cccc(C)c1NC(=O)O[C@H]1[C@H](OC(=O)Nc2ccccc2-c2ccccc2)[C@H](OC(=O)Nc2ccccc2-c2ccccc2)[C@@H](OC)O[C@@H]1CO,0.198
3,C=C(COC)C(=O)CC[C@@H](OC(C)=O)c1cccc(OCCO)c1,0.0392
4,C=CCNC(=O)[C@@H]1[C@H]2C(=O)O[C@H](c3ccccc3)[C@H](c3ccccc3)N2[C@H](c2ccc(OCCO)cc2)[C@@]12C(=O)N(C(=O)OCCOC)c1ccc(C#Cc3ccc(OC)cc3)cc12,-0.813
5,CCCNC(=O)[C@@]1(C)c2ccccc2C(=O)N(c2ccc(C)cn2)[C@H]1c1ccc(CO)cc1,0.0215
6,CC(=O)NCCCC[C@@H]1NC(=O)[C@@H]2C[C@H](C(=O)NCCCCCN)[C@H](c3ccc(O)cc3)N2C1=O,-0.673
7,CC1CC/C=C\[C@H]2OC34C=CCN(Cc5ccccc5)C(=O)[C@H]3N(C(CO)C(C)C)C(=O)[C@@H]4C2C(=O)O1 (stereo partly specified),-0.795
8,COc1ccc(CCNC(=O)[C@@]2(c3ccc([N+](=O)[O-])cc3)CC(=O)N(C3CCCCC3)[C@@H]2c2ccc(CO)cc2)cc1,0.562
9,C=CCC(OC(C)=O)[C@@H]1[C@@H](N(Cc2cccc3ccccc23)C(=O)Cc2ccc(OC)cc2)c2cc(OCCCO)ccc2N1C(=O)c1ccc(-c2ccccc2)cc1 (stereo partly specified),0.0206
10,COc1ccc([Si](C)(C)[C@@H]2[C@@H](CCO)O[C@]3(C(=O)N(Cc4ccccc4)c4ccc(NC(=O)[C@H](C)O)cc43)[C@H]2C)cc1,-0.972
11,[N-]=[N+]=Nc1ccccc1[C@@H]1OC(c2ccc(OCCCO)cc2)=N[C@]1(Cc1ccccc1)C(=O)O,-0.739
12,COc1ccc([C@H]2OC[C@@H]3C[C@H](Cc4ccccc4)C(=O)N32)cc1,0.00274
13,CC(C)N1CC=CC23O[C@@H]4C=CCCOC(=O)C4[C@H]2C(=O)N(CCCO)[C@@H]3C1=O (stereo partly specified),-0.303
14,COc1ccc([Si](C)(C)[C@@H]2[C@@H](CCO)O[C@]3(C(=O)N(Cc4cccc(NC(=O)[C@H](C)O)c4)c4ccccc43)[C@H]2C)cc1,-1.06
15,NCCCCCNC(=O)[C@@H]1C[C@@H]2C(=O)N[C@@H](CCCCN)C(=O)N2[C@@H]1c1ccc(O)cc1,-0.457
16,C=CCN1Cc2ccccc2[C@@H]2OC(c3ccc(OCCCO)cc3)=N[C@]2(CC=C)C1=O,-1.09
17,C=CCNC(=O)[C@@H]1[C@H]2C(=O)O[C@H](c3ccccc3)[C@H](c3ccccc3)N2[C@H](c2ccccc2OCCO)[C@@]12C(=O)N(C(=O)OCCOC)c1ccc(C#CC3(O)CCCCCC3)cc12,-0.816
18,CC(C)N1C(=O)c2ccccc2[C@@H](C(=O)NCCN2CCOCC2)[C@@H]1c1ccc(CO)cc1,0.772
